# Source: the supplement of paper PMC11417369
# ± gives the standard deviation of the averaged measurements. In all, about 25,000 sequences were measured (“ln(normalized median fluorescence intensity)”: median about 8.6, highest 2% from about 10 on). Only a selection was taken, and the highest values are over-represented in it overall.
# System: PfAP2-EXP AP2 domain (GST-tagged)
# Test: gcPBM binding intensity (ln(normalized median fluorescence intensity)); higher = stronger DNA binding
# Procedure, shortened: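 GST-tagged P. falciparum DNA-binding domains produced in E. coli were incubated for 1 h on an Agilent 4 × 180k array of primer-extended double-stranded 36-bp intergenic genomic probes with negative controls. Binding intensity is the highest Masliner-normalised natural-log median intensity across replicate spots of either probe orientation, with bound protein detected by Alexa488 anti-GST antibody at 488 nm.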
row,Sequence,gcPBM binding intensity (ln)
1,ATTGTGGATATTCTTACACACAAATTTATATATAAA [CACACA_site2601],8.37 ± 0.49
2,TATATATATATATATACATGCATTTCTCATGTACAT [TGCATGCA_site621],10.2 ± 0.33
3,TATATATACATATACACACACACACCCATATATATA [CACACA_site2246],8.84 ± 0.39
4,TTATTATATTAAAATTGTACTTGCTTTCAATATGAT [XGTACX_site5305],8.23 ± 0.35
5,TGCTACATTTTATGTACACACATATACAGATATATA [CACACA_site4646],8.42 ± 0.26
6,ACCTGTAAAAATGTTTATATATATATATATATATAT [CACACA_negctrl_site1500],10.3 ± 0.37
7,ATATATATATATATATGTACACATATTATAAAAAAA [XGTACX_site8644],10.2 ± 0.32
8,TATTTATATTTATACACACACACAAAAAAAAAAAAA [CACACA_site6817],8.36 ± 0.57
9,ATACATTCTAATACGTGTACATATATATATATATAT [XGTACX_site1881],10.2 ± 0.28
10,TATAAAATTTTTAAAAGTACATATTTTACATAATAC [XGTACX_site2193],8.38 ± 0.26
11,TCCTTAAAAATCTAAAAAGAAAAAAACATATATTTT [GTGCAC_negctrl_site123],8.04 ± 0.45
12,TTTTTTTTTTTTTTTACACACAAATGTATACTATAT [CACACA_site1787],8.46 ± 0.43
13,CATATTCCCCCCCACACACACACACCCATACATACC [CACACA_site2303],11.1 ± 0.18
14,ATTTATTTTATTTTCACACACAAAAATAAATATCCG [CACACA_site2414],8.44 ± 0.44
15,ACCATACATACATACACACACACACCCATATATATA [CACACA_site2917],8.94 ± 0.45
16,ATATATATATATATATGTACATATATTCGATTATTA [XGTACX_site557],10.29 ± 0.049
17,ATCCATCTTTTAATTTGTACTTATTCTTTTTTCTTT [XGTACX_site5299],9 ± 0.67
18,AAAATATATACAATATGTACATATATATATATATAT [XGTACX_site1898],9.96 ± 0.35
19,TCTGGATTGGATTACAAGAAAATAAAATATAAAATA [CACACA_negctrl_site122],8.38 ± 0.4
20,ATTTTTGTTATTACATGTACCCATAATTATTATTAA [XGTACX_site3558],9.22 ± 0.44
21,ATATAATTAAAATGCTCACACACATAAAAAAAAATT [CACACA_site2148],8.43 ± 0.55
22,ATATATGGAAAGAGTAGTACTATTATAGGGGTGTTA [XGTACX_site6785],8.95 ± 0.64
23,ATAATATAGAAACACACACACATATATATATACATT [CACACA_site555],8.71 ± 0.29
24,ATCAGATATATATATTGTACATTTATATATAAATCA [XGTACX_site1960],8.46 ± 0.36

row,Sequence,gcPBM binding intensity (ln)
1,CAAAATTAATAAGTCACACACACATATATAATATAT [CACACA_site798],8.73 ± 0.45
2,ATTTATCTATAATATACACACATATAACAGACATAT [CACACA_site6469],8.52 ± 0.33
3,TATATACATAAAATTTGTACATATATATATATATAT [XGTACX_site3214],10.1 ± 0.51
4,TATACCTATAGACACACACACATAAATAGATATATA [CACACA_site6748],8.83 ± 0.51
5,GCTTAGTTATATAACTGTACTATTTTTATTTATATG [XGTACX_site884],9.16 ± 0.83
6,AAAAAACACTTAAGGTGTACCTTTTAATATAAGTAT [XGTACX_site2397],8.38 ± 0.3
7,TAATCATTTTTAAATTGTACAATTTATATAATAAGT [XGTACX_site6081],8.5 ± 0.26
8,ATATGTGTTAAAAATGCACACAAAAAAATATACATA [CACACA_site7988],8.69 ± 0.49
9,AAAAAAAAAAAACACACACACATATATATATATATA [CACACA_site732],10.2 ± 0.38
10,AAAAATGGTGTTAACACACACATATAAATAAATATA [CACACA_site6412],8.44 ± 0.35
11,TCTTATCATTTTAAATCACACACATATATATATATA [CACACA_site8925],10.2 ± 0.16
12,ATATATATATATGCATGTACATATATTTGTTATATC [XGTACX_site3197],9.82 ± 0.45
13,TATATTAGAAGAAATTCACACATTCATGTAATCTTA [CACACA_site4706],8.07 ± 0.33
14,TTTTGATATAAAAAAAGTACATTAATAATATTAATT [XGTACX_site4248],8.29 ± 0.37
15,ATATATATATATATATGTACATACATACAATCATAT [XGTACX_site6410],10.3 ± 0.45
16,ATAGAAATAAAATAAAATAAAAAAAAAATAATGAAA [CACACA_negctrl_site1565],8.64 ± 0.43
17,CATATATAGATATATACACACATACATACATACATA [CACACA_site7748],8.55 ± 0.38
18,CCAACTAAAAAGGAATGTACATAGTTATGGTTGGAA [XGTACX_site8762],9.04 ± 0.47
19,TAAAAATCCACAAGCACACAAATGTACATATATATA [CACACA_site2462],8.71 ± 0.24
20,TAATTAAAATCATATACACACCCATATATATATATA [CACACA_site8524],10 ± 0.25
21,ACTAATTACTATAAAACACACATATATATATATATA [CACACA_site2591],10.2 ± 0.29
22,ATTTATTGACTATTTACACACATATTTATTATAATA [CACACA_site1624],8.9 ± 0.52
23,TATATATATATATAGGTGCAATATTGAAAAAATATC [GTGCAC_site9535],10.3 ± 0.21
